{"source": "PubChem BioAssay", "note": "Values without a mark were called inactive. The rule behind the calls is not given here."}
{"system": "Aerobactin synthetase IucA (Klebsiella pneumoniae hvKP1)", "assay": "Biochemical IucA enzyme inhibition primary screen of the Spectrum library (AID 1346200);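 note: 100% = wells without compound and 0% = wells lacking enzyme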", "settings": "malachite green pyrophosphate, A620, at 8 µM, hits give low values", "units": {"activity remaining": "%"}}
{"smiles": "COc1c2ccoc2cc2oc(C)cc(=O)c12", "activity remaining": 108}
{"smiles": "COc1cc(OC)c2c(=O)c(OC)c(-c3ccc(OC)c(OC)c3)oc2c1", "activity remaining": 120}
{"smiles": "CC(=O)Nc1ccc(O)cc1", "activity remaining": 90}
{"smiles": "O=C(OCC(O)CO)c1ccccc1Nc1ccnc2cc(Cl)ccc12", "note": "(stereo not given)", "activity remaining": 119}
{"smiles": "CC1=C(CCC(=O)O)c2cc3nc(cc4[nH]c(cc5[nH]c(cc1n2)c(C)c5C(C)O)c(C)c4C(C)O)C(C)=C3CCC(=O)O", "note": "(stereo not given)", "activity remaining": 107}
{"smiles": "NC[C@H]1O[C@H](O[C@H]2C(O[C@@H]3O[C@H](CO)[C@@H](O)[C@H]3O)[C@@H](O)[C@H](N)C[C@@H]2N)[C@H](N)[C@@H](O)[C@@H]1O", "note": "(stereo not given in full)", "activity remaining": 123}
{"smiles": "COc1ccc2c(c1)OCC(Cc1ccc(OC)c(OC)c1)C2=O", "note": "(stereo not given)", "activity remaining": 95.4}
{"smiles": "CC(=O)OCC(=O)[C@@]1(O)[C@H](C)CC2C3CCC4=CC(=O)C=C[C@]4(C)[C@@]3(F)[C@@H](O)C[C@@]21C", "note": "(stereo not given in full)", "activity remaining": 119}
{"smiles": "O=C(CC(=O)c1ccccc1)c1ccccc1", "activity remaining": 101}
{"smiles": "OC(CCN1CCCC1)(c1ccccc1)C1CCCCC1", "note": "(stereo not given)", "activity remaining": 99.4}
{"smiles": "Cc1cc(O)c(C=O)c2c1C(=O)Oc1c(COC(=O)/C=C/C(=O)O)c(O)c(C(=O)O)c(C)c1O2", "activity remaining": 93.9}
{"smiles": "COC1=C(OC)C(=O)C(C/C=C(\\C)CC/C=C(\\C)CC/C=C(\\C)CC/C=C(/C)CC/C=C(\\C)CC/C=C(\\C)CC/C=C(\\C)CC/C=C(\\C)CC/C=C(\\C)CCC=C(C)C)=C(C)C1=O", "activity remaining": 93}
{"smiles": "NC(N)=Nc1nc(CSCC/C(N)=N\\S(N)(=O)=O)cs1", "activity remaining": 113}
{"smiles": "COc1cc(O)c(C(=O)O)c(O)c1", "activity remaining": 102}
{"smiles": "C1CCC(C(CC2CCCCN2)C2CCCCC2)CC1", "note": "(stereo not given)", "activity remaining": 103}
{"smiles": "CCCCC1C(=O)N(c2ccccc2)N(c2ccc(O)cc2)C1=O", "note": "(stereo not given)", "activity remaining": 114}
{"smiles": "OCc1ccccc1O[C@@H]1O[C@H](CO)[C@@H](O)[C@H](O)[C@H]1O", "activity remaining": 101}
{"smiles": "NC(Cn1ccc(=O)c(O)c1)C(=O)O", "note": "(stereo not given)", "activity remaining": 118}
{"smiles": "Nc1ccc(S(=O)(=O)Nc2ccc(Cl)nn2)cc1", "activity remaining": 112}
{"smiles": "CCN(CCO)CCCC(C)Nc1ccnc2cc(Cl)ccc12", "note": "(stereo not given)", "activity remaining": 109}
{"smiles": "CCC(Cc1c(I)cc(I)c(N)c1I)C(=O)O", "note": "(stereo not given)", "activity remaining": 103}
{"smiles": "O=C(Oc1cccc2cccnc12)c1ccccc1", "activity remaining": 92.9}
{"smiles": "NCCCC(O)(P(=O)(O)O)P(=O)(O)O", "activity remaining": 112}
{"smiles": "CN[C@@H]1[C@H](OC2[C@H](O[C@H]3[C@H](O)[C@@H](O)[C@H](N=C(N)N)[C@@H](O)[C@@H]3N=C(N)N)O[C@@H](C)[C@]2(O)C=O)O[C@@H](CO)[C@H](O)[C@H]1O", "note": "(stereo not given in full)", "activity remaining": 108}
{"smiles": "CCCCC(=O)Oc1ccccc1C(=O)O", "activity remaining": 85.8}
{"smiles": "C=C(C)[C@@H]1CC[C@]2(CO)CC[C@]3(C)[C@H](CCC4[C@@]5(C)CC[C@H](O)C(C)(C)C5CC[C@]43C)C12", "note": "(stereo not given in full)", "activity remaining": 93.4}
{"smiles": "COc1c2ccoc2cc2oc(=O)ccc12", "activity remaining": 102}
{"smiles": "C=NC(C(=O)NC1C(=O)N2C1SC(C)(C)C2C(=O)O)c1ccccc1", "note": "(stereo not given)", "activity remaining": 110}
{"smiles": "C=C1CCC2[C@](C)(CO)[C@H](O)CC[C@@]2(C)[C@@H]1C/C=C1/C(=O)OC[C@H]1O", "note": "(stereo not given in full)", "activity remaining": 108}
{"smiles": "CC(=O)OCC(=O)[C@H]1CCC2C3CCC4=CC(=O)CC[C@]4(C)C3CC[C@@]21C", "note": "(stereo not given in full)", "activity remaining": 111}
{"smiles": "CC[C@H](C)C(=O)O[C@H]1C[C@@H](C)C=C2C=C[C@H](C)[C@H](CC[C@@H]3C[C@@H](O)CC(=O)O3)[C@H]21", "activity remaining": 119}
{"smiles": "Cc1onc(-c2c(Cl)cccc2Cl)c1C(=O)N[C@@H]1C(=O)N2[C@@H]1SC(C)(C)[C@@H]2C(=O)O", "activity remaining": 121}
{"smiles": "O=C1O[C@@H](CO)[C@H](O)[C@@H](O)[C@@H]1O", "activity remaining": 113}
{"smiles": "Oc1c(Cl)cc(Cl)c(Cl)c1Cc1c(O)c(Cl)cc(Cl)c1Cl", "activity remaining": 118}
{"smiles": "COc1cc(NC(C)CCCN)c2ncccc2c1", "note": "(stereo not given)", "activity remaining": 123}
{"smiles": "NNC(=O)c1ccncc1", "activity remaining": 106}
{"smiles": "CC(C)C[C@@H](NC(=O)OCC1c2ccccc2-c2ccccc21)C(=O)O", "activity remaining": 119}
{"smiles": "O=c1c(O)cccc2c([C@H]3Oc4cc(O)cc(O)c4C[C@@H]3O)cc(O)c(O)c12", "activity remaining": 99.4}
{"smiles": "O=c1cccc2ccc(O)c(O)c2c1O", "activity remaining": 86.6}
{"smiles": "COC(=O)C1=CO[C@@H](O[C@@H]2O[C@H](CO)[C@@H](O)[C@H](O)[C@H]2O)[C@@H]2[C@@H](C)CC(=O)[C@]12O", "activity remaining": 109}
